These results are taken from the antibiotic and cytotoxicity screens of Wong et al. (2023).

Structures are written as SMILES. In all, about 39,000 compounds went through this assay and about 3,300 (8.5%) were called active. For the sample, actives were picked, then their nearest neighbours and some compounds at random.

For the assay, the system named is HepG2. Nature of the assay: cytotoxicity call (relative viability < 0.9). The settings on record: 10 µM.
Take `COc1ccc(NC(=O)Nc2ccc3c(c2)C(=O)N([C@@H](C)CO)C[C@H](C)[C@@H](CN(C)Cc2ccc(Cl)c(Cl)c2)O3)cc1`: the cytotoxicity call is “inactive”.
As to `C[C@H]1CN([C@@H](C)CO)C(=O)c2cccc(NC(=O)c3ccncc3)c2O[C@@H]1CN(C)Cc1ccc2c(c1)OCO2`, the cytotoxicity call was “inactive”.
Then `C[C@H](CO)N1C[C@H](C)[C@@H](CN(C)Cc2ccc(Cl)c(Cl)c2)OCCCC[C@H](C)Oc2ccc(NC(=O)Nc3ccccc3)cc2C1=O`, with “active”; and `Cc1noc(C)c1NC(=O)Nc1ccc2c(c1)C(=O)N([C@H](C)CO)C[C@H](C)[C@H](CN(C)Cc1ccc(C(=O)Nc3ccccc3N)cc1)OCCCC[C@@H](C)O2`, with “inactive”.
Then `C[C@@H]1CCCCO[C@H](CN(C)S(=O)(=O)c2cccs2)[C@H](C)CN([C@@H](C)CO)C(=O)c2cc(NS(=O)(=O)c3cn(C)cn3)ccc2O1`, with “inactive”; and `CCOc1nc2cccc(C(=O)OCc3oc(=O)oc3C)c2n1Cc1ccc(-c2ccccc2-c2noc([O-])n2)cc1.[K+]`, with “inactive”.
For `C[C@@H]1CCCCO[C@H](CN(C)C(=O)CCC(F)(F)F)[C@H](C)CN([C@@H](C)CO)C(=O)c2cc(NS(=O)(=O)c3ccccc3)ccc2O1`, the cytotoxicity call is “inactive”.
On to `Cc1ccc(S(=O)(=O)Nc2cccc3c2O[C@@H](CN(C)C(=O)Nc2cccc4ccccc24)[C@@H](C)CN([C@H](C)CO)C3=O)cc1`, for which the cytotoxicity call was “inactive”.
Then `c1cc([C@@H]2CNCCN2)[nH]n1`, with “inactive”; and `C[C@@H](O[C@H]1OCCN(Cc2n[nH]nc2CN(C)C)[C@H]1c1ccc(F)cc1)c1cc(C(F)(F)F)cc(C(F)(F)F)c1`, with “active”.
For `C[C@@H]1CCCCO[C@@H](CN(C)C(=O)Cc2ccccc2)[C@H](C)CN([C@H](C)CO)C(=O)c2cc(NC(=O)NC3CCCCC3)ccc2O1` the value was “active”; for `C[C@H]1CN([C@@H](C)CO)C(=O)Cc2cc(NC(=O)Nc3ccc(C(F)(F)F)cc3)ccc2O[C@H]1CN(C)S(=O)(=O)c1ccc(Cl)cc1`, “active”; for `CC(=O)N[C@@H]1[C@@H](O)[C@H](O)[C@@H](CO)O[C@H]1O`, “inactive”.
On to `C[C@@H]1CN([C@H](C)CO)C(=O)c2cccc(NS(=O)(=O)c3cccs3)c2O[C@@H]1CN(C)Cc1ccc(Cl)c(Cl)c1`, for which the cytotoxicity call was “inactive”.
For `C[C@H](CO)N1C[C@H](C)[C@@H](CN(C)Cc2ccc(C(=O)Nc3ccccc3N)cc2)Oc2c(NC(=O)Nc3ccc(C(F)(F)F)cc3)cccc2C1=O` the value was “inactive”; for `C[C@@H]1CN([C@H](C)CO)C(=O)c2cc(NS(=O)(=O)c3ccc(Cl)cc3)ccc2O[C@@H](C)CCCCO[C@@H]1CN(C)S(=O)(=O)c1cccs1`, “inactive”; for `CCCNC(=O)C[C@H]1CC[C@@H]2[C@H](COc3ccc(NC(=O)c4ccc5c(c4)OCO5)cc3C(=O)N2C)O1`, “inactive”.
As to `COc1c2ccoc2cc2oc(C)cc(=O)c12`, the cytotoxicity call is “inactive”.
With `O=C(C[C@@H]1CC[C@H](NS(=O)(=O)c2ccccc2F)[C@@H](CO)O1)NCCCN1CCOCC1`, the cytotoxicity call was “inactive”.
On to `Cc1ccc(S(=O)(=O)N(C)C[C@H]2Oc3ccc(NC(=O)CCN4CCOCC4)cc3CC(=O)N([C@@H](C)CO)C[C@@H]2C)cc1`, for which the cytotoxicity call was “inactive”.
For `C[C@@]1(c2ccc3c(c2)OCCO3)NC(=O)NC1=O` the value was “inactive”.
Then `C[C@H](CO)N1C[C@H](C)[C@H](CN(C)C(=O)Nc2cccc3ccccc23)Oc2ccc(NC(=O)Nc3ccccc3)cc2CC1=O`, with “inactive”.
Take `C[C@@H]1CCCCO[C@H](CN(C)Cc2ccc(Cl)c(Cl)c2)[C@H](C)CN([C@@H](C)CO)C(=O)c2cc(NC(=O)NC3CCCCC3)ccc2O1`: the cytotoxicity call is “inactive”.
For the compound `C[C@H]1CCCCO[C@@H](CN(C)C(=O)c2ccncc2)[C@@H](C)CN([C@@H](C)CO)C(=O)c2cc(NC(=O)NC3CCCCC3)ccc2O1`, the cytotoxicity call is “inactive”.
Take `C[C@@H]1CCCCO[C@H](CN(C)Cc2ccc(Cl)c(Cl)c2)[C@H](C)CN([C@@H](C)CO)C(=O)c2cc(NC(=O)c3ccccc3)ccc2O1`: the cytotoxicity call was “inactive”.
Turning to `CC1=CC[C@H](C(C)(C)O)CC1`, the cytotoxicity call was “inactive”.
With `C[C@H]1COC(=O)[C@@H](Cc2ccc(F)cc2)CC=CC[C@@H](CC(=O)N[C@H](CO)Cc2ccccc2)C(=O)N1`, the cytotoxicity call was “inactive”.
`COc1cc2nc(N3CCCN(Cc4ccccc4)CC3)nc(NC3CCN(Cc4ccccc4)CC3)c2cc1OC`: the cytotoxicity call is “active”.
Regarding `C[C@@H]1CCCCO[C@@H](CN(C)S(=O)(=O)c2ccc(Cl)cc2)[C@H](C)CN([C@H](C)CO)C(=O)c2cc(NC(=O)CCC(F)(F)F)ccc2O1`, the cytotoxicity call is “active”.
For `C[C@@H]1CCCCO[C@@H](CN(C)Cc2ccc3c(c2)OCO3)[C@H](C)CN([C@H](C)CO)C(=O)c2cc(NC(=O)Nc3ccc(F)cc3)ccc2O1` the value was “active”.
Then `C[C@H](CO)N1C[C@H](C)[C@@H](CN(C)C(=O)Nc2ccc(C(F)(F)F)cc2)Oc2ccc(NC(=O)Nc3ccc(F)cc3)cc2C1=O`, with “active”; and `C[C@H]1CN([C@@H](C)CO)C(=O)Cc2cc(NC(=O)C3CCCCC3)ccc2O[C@H]1CN(C)C(=O)Nc1cccc2ccccc12`, with “inactive”; and `C[C@@H]1CN([C@H](C)CO)S(=O)(=O)c2ccc(C#CC3CCCC3)cc2O[C@@H]1CN(C)C(=O)Cc1ccncc1`, with “inactive”.
For the compound `NC(=O)NCCC[C@H](N)C(=O)O`, the cytotoxicity call is “inactive”.
As to `O=C1CN(N=Cc2ccc(-c3ccc([N+](=O)[O-])cc3)o2)C(=O)[N-]1.[Na+]`, the cytotoxicity call is “inactive”.
In the case of `O=C(N[C@@H]1CC=CC[C@H](CC(=O)N(CCO)Cc2ccccc2)C(=O)N[C@@H](Cc2ccccc2)COC1=O)OCC1c2ccccc2-c2ccccc21`, the cytotoxicity call is “inactive”.
For `O=C1O[C@@H](c2ccccc2)[C@@H](c2ccccc2)N2[C@@H](c3ccc(OCCO)cc3)[C@]3(C(=O)Nc4ccc(C#CC5=CCCCC5)cc43)[C@@H](C(=O)N3CCN(c4ncccn4)CC3)[C@H]12` the value was “inactive”; for `C[C@H](C(=O)N(C)C[C@H]1OCc2ccccc2-c2c(n(C)c3ccccc23)C(=O)N([C@@H](C)CO)C[C@H]1C)c1ccccc1`, “inactive”; for `Cc1ccc(S(=O)(=O)N[C@@H]2C=C[C@H](CC(=O)NCCN3CCCCC3)O[C@H]2CO)cc1`, “inactive”.
As to `COC(=O)CCCCCCC(=O)N/N=C/[C@H](O)[C@H](O)[C@@H](O)[C@H](C)O`, the cytotoxicity call is “inactive”.
For `C[C@@H]1CN([C@@H](C)CO)C(=O)c2cc(NC(=O)NC3CCCCC3)ccc2O[C@@H](C)CCCCO[C@H]1CN(C)Cc1ccncc1` the value was “inactive”; for `COc1ccc(CN(C)C[C@@H]2Oc3c(NC(=O)CCCCCC(=O)Nc4ccccc4N)cccc3C(=O)N([C@@H](C)CO)C[C@H]2C)cc1`, “inactive”; for `COC[C@H]1C[C@@H](c2nc(-c3ccc4c(c3)COc3cc5c(ccc6[nH]c([C@@H]7CC[C@H](C)N7C(=O)[C@@H](NC(=O)OC)C(C)C)nc65)cc3-4)c[nH]2)N(C(=O)[C@H](NC(=O)OC)c2ccccc2)C1`, “inactive”.
Then `Cc1noc(C)c1NC(=O)Nc1ccc2c(c1)C(=O)N([C@@H](C)CO)C[C@@H](C)[C@@H](CN(C)C(=O)Nc1ccc(C(F)(F)F)cc1)OCCCC[C@@H](C)O2`, with “inactive”.
For `OC[C@H]1CN(Cc2ccccc2)CCO1`, the cytotoxicity call is “inactive”.
Turning to `Cc1ccc(S(=O)(=O)N(C)C[C@H]2Oc3c(NC(=O)NC(C)C)cccc3C(=O)N([C@@H](C)CO)C[C@@H]2C)cc1`, the cytotoxicity call was “inactive”.
Then `Cc1cccc(NC(=O)Nc2ccc3c(c2)C(=O)N(C)[C@@H]2CC[C@H](CC(=O)NCc4ccccc4Cl)O[C@H]2CO3)c1`, with “inactive”; and `COc1ccc(NC(=O)Nc2ccc3c(c2)C(=O)N([C@@H](C)CO)C[C@@H](C)[C@H](CN(C)CC2CCCCC2)O3)cc1`, with “inactive”.
Then `COCC(=O)NCc1cc(=O)n2c(n1)CN(c1ncccn1)CCC2`, with “inactive”; and `C[C@@H]1CN([C@@H](C)CO)C(=O)c2cc(NS(=O)(=O)c3ccc(Cl)cc3)ccc2O[C@@H](C)CCCCO[C@H]1CN(C)Cc1ccccc1`, with “inactive”.
Then `Cc1ccc(S(=O)(=O)N(C)C[C@H]2OCCCC[C@@H](C)Oc3ccc(NC(=O)Nc4ccc(C(F)(F)F)cc4)cc3C(=O)N([C@H](C)CO)C[C@@H]2C)cc1`, with “inactive”; and `CNC(=O)C[C@H]1CC[C@@H]2[C@H](COC[C@@H](O)CN2C(=O)c2ccc3c(c2)OCO3)O1`, with “active”.
With `C=C/C=C/C[C@@H](C)[C@@H](O)[C@H]1C(=O)N[C@@H](CC)C(=O)N(C)CC(=O)N(C)[C@@H](CC(C)C)C(=O)N[C@@H](C(C)C)C(=O)N(C)[C@@H](CC(C)C)C(=O)N[C@@H](C)C(=O)N[C@H](C)C(=O)N(C)[C@@H](CC(C)C)C(=O)N(C)[C@@H](CC(C)C)C(=O)N(C)[C@@H](C(C)C)C(=O)N1C`, the cytotoxicity call is “inactive”.
Then `O=C(c1ccc(S(=O)(=O)N2CCCCCC2)cc1)N(Cc1cccnc1)c1nc2c(F)cc(F)cc2s1`, with “inactive”; and `C[C@H]1CN([C@@H](C)CO)C(=O)c2cccc(NC(=O)c3ccc(-c4nccs4)cc3)c2O[C@@H]1CN(C)Cc1ccc(C(=O)Nc2ccccc2N)cc1`, with “inactive”.
In the case of `COc1ccc(C=Cc2cc(O)cc(O[C@@H]3O[C@H](CO)[C@@H](O)[C@H](O)[C@H]3O)c2)cc1`, the cytotoxicity call was “inactive”.
`COc1ccccc1C(=O)Nc1ccc2c(c1)C(=O)N(C)[C@@H]1CC[C@H](CC(=O)NCc3ccc(Cl)c(Cl)c3)O[C@@H]1CO2`: the cytotoxicity call is “inactive”.
Regarding `C[C@H]1CN([C@@H](C)CO)C(=O)c2cccc(NS(=O)(=O)c3ccc(F)cc3)c2O[C@@H]1CN(C)Cc1ccc(Cl)c(Cl)c1`, the cytotoxicity call is “inactive”.
Then `C[C@H](CO)N1C[C@H](C)[C@H](CN(C)Cc2ccc(-c3ccccc3)cc2)Oc2c(NC(=O)c3ccc(-c4nccs4)cc3)cccc2C1=O`, with “inactive”.
